Measured values from PubChem BioAssay (NCI).
Compounds without any hit were thinned out: in the full panel of roughly 83,000, 20% have a hit.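 The endpoint reported here, percent growth, reads 100 for growth as untreated, 0 for no net growth and -100 for all cells dead.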 The source made the active and inactive calls. The calls were made as follows: active = growth percent below 10; inactive = the rest.

Key:
Assay in all cases: NCI-60 one-dose screen, 48 h (100 = growth as untreated, 0 = no growth, -100 = all killed)
Conditions in all cases: 10 µM unless noted
DU-145 prostate = tested on: DU-145 prostate
K-562 leukemia = tested on: K-562 leukemia
MALME-3M melanoma = tested on: MALME-3M melanoma
MDA-MB-231 breast = tested on: MDA-MB-231 breast
RXF 393 renal = tested on: RXF 393 renal
SF-268 CNS = tested on: SF-268 CNS
SF-295 CNS = tested on: SF-295 CNS
SF-539 CNS = tested on: SF-539 CNS
UACC-257 melanoma = tested on: UACC-257 melanoma
M14 melanoma = tested on: M14 melanoma
HCT-15 colon = tested on: HCT-15 colon
HT29 colon = tested on: HT29 colon
SNB-75 CNS = tested on: SNB-75 CNS
SNB-19 CNS = tested on: SNB-19 CNS
U251 CNS = tested on: U251 CNS
PC-3 prostate = tested on: PC-3 prostate
SK-MEL-5 melanoma = tested on: SK-MEL-5 melanoma
UACC-62 melanoma = tested on: UACC-62 melanoma
LOX IMVI melanoma = tested on: LOX IMVI melanoma
SK-MEL-28 melanoma = tested on: SK-MEL-28 melanoma

Measured: growth

Cc1ccc(-c2nn(C)c(=O)c3noc(-c4ccc(C)cc4)c23)cc1
active: SF-539 CNS -4.12% | HT29 colon 9.47% | SNB-75 CNS -21.4%
inactive: DU-145 prostate 35.3% | K-562 leukemia 17% | MALME-3M melanoma 73.9% | MDA-MB-231 breast 58.3% | RXF 393 renal 13.6% | SF-268 CNS 55.1% | SF-295 CNS 41.2% | UACC-257 melanoma 62.8% | M14 melanoma 21.6% | HCT-15 colon 32.3% | SNB-19 CNS 32.9% | U251 CNS 27.4% | PC-3 prostate 26.1% | SK-MEL-5 melanoma 21.5% | UACC-62 melanoma 38.5% | LOX IMVI melanoma 44.3% | SK-MEL-28 melanoma 70.5%

NCCNc1nc2ccccc2c2c(=O)c3cccc(F)c3sc12
inactive: DU-145 prostate 37% | K-562 leukemia 17.2% | MALME-3M melanoma 88.4% | MDA-MB-231 breast 44.7% | RXF 393 renal 83.3% | SF-268 CNS 61.6% | SF-295 CNS 91.7% | SF-539 CNS 59.2% | UACC-257 melanoma 101% | M14 melanoma 83.3% | HCT-15 colon 36.5% | HT29 colon 16.4% | SNB-75 CNS 88% | SNB-19 CNS 56.8% | U251 CNS 43.9% | PC-3 prostate 62.9% | SK-MEL-5 melanoma 88.2% | UACC-62 melanoma 95.9% | LOX IMVI melanoma 46.6% | SK-MEL-28 melanoma 106%

O=C(N/N=C/[C@H](O)[C@@H](O)[C@@H](O)[C@H](O)CO)c1ccc(NC(=O)c2cccnc2)cc1
inactive: DU-145 prostate 119% | K-562 leukemia 110% | MALME-3M melanoma 108% | MDA-MB-231 breast 100% | RXF 393 renal 121% | SF-268 CNS 103% | SF-295 CNS 102% | SF-539 CNS 106% | UACC-257 melanoma 102% | M14 melanoma 114% | HCT-15 colon 105% | HT29 colon 111% | SNB-75 CNS 92.6% | SNB-19 CNS 97.4% | U251 CNS 102% | PC-3 prostate 102% | SK-MEL-5 melanoma 104% | UACC-62 melanoma 95.5% | LOX IMVI melanoma 104% | SK-MEL-28 melanoma 111%

N/C(=N\c1nc2ccccc2s1)NC(=O)Nc1cccc2ccccc12
active: K-562 leukemia 9.12% | RXF 393 renal -2.29% | SF-539 CNS -21% | M14 melanoma 5.44% | HT29 colon 6.2% | SNB-75 CNS 5.83%
inactive: DU-145 prostate 23.2% | MALME-3M melanoma 59.7% | MDA-MB-231 breast 52% | SF-268 CNS 56.4% | SF-295 CNS 33.3% | UACC-257 melanoma 67.4% | HCT-15 colon 18.9% | SNB-19 CNS 34.8% | U251 CNS 14.4% | PC-3 prostate 23.5% | SK-MEL-5 melanoma 14% | UACC-62 melanoma 29.2% | LOX IMVI melanoma 41.5% | SK-MEL-28 melanoma 65.3%

O=c1[nH]c2c(ccc3cnccc32)c2c1CCC2
active: DU-145 prostate -9.29% | MALME-3M melanoma -59.2% | MDA-MB-231 breast 2.78% | RXF 393 renal -53.8% | SF-268 CNS -17.7% | SF-295 CNS -47.2% | SF-539 CNS -59.7% | UACC-257 melanoma 6.08% | M14 melanoma -77% | HCT-15 colon 1.99% | HT29 colon 7.54% | SNB-75 CNS -33.4% | SNB-19 CNS 3.98% | U251 CNS 5.85% | PC-3 prostate 0.402% | SK-MEL-5 melanoma -48.5% | UACC-62 melanoma -81.3% | LOX IMVI melanoma 0.937% | SK-MEL-28 melanoma -52.7%
inactive: K-562 leukemia 14.6%

OC(c1ccccc1)C(NC(Cc1ccccc1)c1ccccc1)c1ccccc1 (stereo not given)
inactive: DU-145 prostate 98.7% | K-562 leukemia 82.5% | MALME-3M melanoma 91.9% | MDA-MB-231 breast 78.7% | RXF 393 renal 102% | SF-268 CNS 86.8% | SF-295 CNS 93.1% | SF-539 CNS 96.7% | UACC-257 melanoma 91.6% | M14 melanoma 91.8% | HCT-15 colon 89.2% | HT29 colon 71.3% | SNB-75 CNS 90.9% | SNB-19 CNS 87.6% | U251 CNS 86.4% | PC-3 prostate 80.5% | SK-MEL-5 melanoma 94.6% | UACC-62 melanoma 69.4% | LOX IMVI melanoma 89.2% | SK-MEL-28 melanoma 97.8%

O=C(/C=C/c1ccc([N+](=O)[O-])o1)NNC(=O)c1cc2ccccc2cc1O
inactive: DU-145 prostate 11.7% | MDA-MB-231 breast 21% | SF-295 CNS 54.8% | SNB-75 CNS 45.7% | SNB-19 CNS 33.5% | U251 CNS 17.5% | PC-3 prostate 38.4%
active: K-562 leukemia 3.48% | MALME-3M melanoma -36.3% | RXF 393 renal -20.8% | SF-268 CNS -3.99% | SF-539 CNS -22.6% | UACC-257 melanoma -16.5% | M14 melanoma -93.3% | HCT-15 colon -62.7% | HT29 colon 7.4% | SK-MEL-5 melanoma -86.9% | UACC-62 melanoma -99.1% | LOX IMVI melanoma -10.5% | SK-MEL-28 melanoma -46.1%

NS(=O)(=O)c1ccc(-n2nc(C(=O)N/N=C\c3ccc(F)cc3)cc2-c2ccc(Br)cc2)cc1
inactive: DU-145 prostate 93.4% | K-562 leukemia 18% | MALME-3M melanoma 68.3% | MDA-MB-231 breast 85.3% | RXF 393 renal 77.8% | SF-268 CNS 82.2% | SF-295 CNS 74.6% | SF-539 CNS 89.7% | UACC-257 melanoma 86.1% | M14 melanoma 79.7% | HCT-15 colon 54.3% | HT29 colon 66.4% | SNB-75 CNS 37.4% | SNB-19 CNS 83% | U251 CNS 89% | PC-3 prostate 72.2% | SK-MEL-5 melanoma 87.2% | UACC-62 melanoma 64.4% | LOX IMVI melanoma 74.9% | SK-MEL-28 melanoma 77.8%

N#Cc1c(-c2ccccc2)nc(SCC(=O)Nc2nc(-c3ccc(Cl)cc3)cs2)[nH]c1=O
inactive: DU-145 prostate 113% | K-562 leukemia 94.2% | MALME-3M melanoma 129% | MDA-MB-231 breast 120% | RXF 393 renal 110% | SF-268 CNS 103% | SF-295 CNS 98.2% | SF-539 CNS 100% | UACC-257 melanoma 97.4% | M14 melanoma 93.7% | HCT-15 colon 104% | HT29 colon 93.3% | SNB-75 CNS 84.3% | SNB-19 CNS 101% | U251 CNS 95.3% | PC-3 prostate 91.6% | SK-MEL-5 melanoma 97.9% | UACC-62 melanoma 88.4% | LOX IMVI melanoma 100% | SK-MEL-28 melanoma 101%

O=C1c2cccc3cccc(c23)C(=O)N1N1C(=O)c2cccc3c(NC4CCCCC4)ccc(c23)C1=O
inactive: DU-145 prostate 106% | K-562 leukemia 87.1% | MALME-3M melanoma 90.8% | MDA-MB-231 breast 75.6% | RXF 393 renal 92.9% | SF-268 CNS 93.6% | SF-295 CNS 95.3% | SF-539 CNS 94.2% | UACC-257 melanoma 100% | M14 melanoma 96.2% | HCT-15 colon 96.6% | HT29 colon 95.9% | SNB-75 CNS 87.5% | SNB-19 CNS 89.1% | U251 CNS 99.7% | PC-3 prostate 83.6% | SK-MEL-5 melanoma 96.7% | UACC-62 melanoma 83.5% | LOX IMVI melanoma 92.1% | SK-MEL-28 melanoma 100%

COc1ccc2[nH]c(-c3ccccc3)c(/C=C(\C#N)S(=O)(=O)c3ccccc3)c2c1
active: K-562 leukemia 5.1%
inactive: DU-145 prostate 70.1% | MALME-3M melanoma 47.7% | MDA-MB-231 breast 56.8% | RXF 393 renal 57.5% | SF-268 CNS 72.2% | SF-295 CNS 43.2% | SF-539 CNS 42.3% | UACC-257 melanoma 78.6% | M14 melanoma 42.7% | HCT-15 colon 39.3% | HT29 colon 21% | SNB-75 CNS 48.1% | SNB-19 CNS 63.2% | U251 CNS 39% | PC-3 prostate 49.6% | SK-MEL-5 melanoma 14.9% | UACC-62 melanoma 42.1% | LOX IMVI melanoma 61.2% | SK-MEL-28 melanoma 53.4%

CCCCCCCCCCCCCCCCCCOc1ccc(CC(=O)OCC[N+]2(C)CCCCC2)cc1
inactive: DU-145 prostate 107% | K-562 leukemia 83.9% | MALME-3M melanoma 98.8% | MDA-MB-231 breast 100% | RXF 393 renal 102% | SF-268 CNS 100% | SF-295 CNS 110% | SF-539 CNS 99.4% | UACC-257 melanoma 96% | M14 melanoma 99.8% | HCT-15 colon 97.5% | HT29 colon 91.4% | SNB-75 CNS 102% | SNB-19 CNS 87.5% | U251 CNS 91.9% | PC-3 prostate 92.2% | SK-MEL-5 melanoma 100% | UACC-62 melanoma 88.8% | LOX IMVI melanoma 94.7% | SK-MEL-28 melanoma 106%

CCc1nnc(NC(=O)c2nnn(-c3ccccc3)c2-c2ccco2)s1
inactive: DU-145 prostate 101% | K-562 leukemia 71.8% | MALME-3M melanoma 98.9% | MDA-MB-231 breast 92.9% | RXF 393 renal 100% | SF-268 CNS 107% | SF-295 CNS 87.2% | SF-539 CNS 99.7% | UACC-257 melanoma 102% | M14 melanoma 98.4% | HCT-15 colon 51.5% | HT29 colon 109% | SNB-75 CNS 89.6% | SNB-19 CNS 93.9% | U251 CNS 84% | PC-3 prostate 64.7% | SK-MEL-5 melanoma 83.2% | UACC-62 melanoma 86.5% | LOX IMVI melanoma 89% | SK-MEL-28 melanoma 95.1%

COc1cccc(-c2nc(-c3ccc(NC(=O)C(C)C)cc3)[nH]c2-c2ccnc(Br)c2)c1
active: K-562 leukemia 1.17% | RXF 393 renal -31% | SF-295 CNS -42.9% | HCT-15 colon 7.17% | SK-MEL-5 melanoma 6.14%
inactive: DU-145 prostate 61.4% | MALME-3M melanoma 34.4% | MDA-MB-231 breast 52.3% | SF-268 CNS 51.6% | SF-539 CNS 16% | UACC-257 melanoma 52.8% | M14 melanoma 40.2% | HT29 colon 23% | SNB-75 CNS 10.5% | SNB-19 CNS 44.6% | U251 CNS 32% | PC-3 prostate 18.7% | UACC-62 melanoma 37.1% | LOX IMVI melanoma 15.2% | SK-MEL-28 melanoma 47%

Cc1cccc2c3c(sc12)C(c1ccc(Cl)cc1)C(C#N)=C(/N=C/c1ccc(Cl)cc1)O3 (stereo not given)
inactive: DU-145 prostate 20.1% | MALME-3M melanoma 56.6% | MDA-MB-231 breast 28.5% | SF-268 CNS 44.6% | UACC-257 melanoma 65.1% | SNB-19 CNS 23.7% | U251 CNS 24.4% | PC-3 prostate 11% | SK-MEL-5 melanoma 26.4% | UACC-62 melanoma 13.1% | LOX IMVI melanoma 20.9% | SK-MEL-28 melanoma 58.1%
active: K-562 leukemia 8.84% | RXF 393 renal -15.3% | SF-295 CNS 1.19% | SF-539 CNS -13.7% | M14 melanoma 4.4% | HCT-15 colon 8.99% | HT29 colon 6.06% | SNB-75 CNS -3.88%
